Sampled rows, rich in hits. Any-hit rate of the full collection: about 2.2%.
PHOSPHO1 block – inhibitors of human PHOSPHO1 phosphatase. inhibition, % at 13.3 µM. recombinant PHOSPHO1, absorbance phosphatase assay. Q8TCT1. actives 1.1% (n = 290,000); in the data active = inhibition above about 60%
HDAC3 inh – human HDAC3 inhibition; O15379; recombinant HDAC3, fluorogenic peptide/trypsin coupled, fluorescence; actives 0.15% (n = 320,000); inhibition, % at 8.3 µM; in the data active = inhibition above about 26%, passing the limit was not always enough; inconclusive = no clear call, values can overlap the other calls
Target sequence (O15379 whole entry, looked up): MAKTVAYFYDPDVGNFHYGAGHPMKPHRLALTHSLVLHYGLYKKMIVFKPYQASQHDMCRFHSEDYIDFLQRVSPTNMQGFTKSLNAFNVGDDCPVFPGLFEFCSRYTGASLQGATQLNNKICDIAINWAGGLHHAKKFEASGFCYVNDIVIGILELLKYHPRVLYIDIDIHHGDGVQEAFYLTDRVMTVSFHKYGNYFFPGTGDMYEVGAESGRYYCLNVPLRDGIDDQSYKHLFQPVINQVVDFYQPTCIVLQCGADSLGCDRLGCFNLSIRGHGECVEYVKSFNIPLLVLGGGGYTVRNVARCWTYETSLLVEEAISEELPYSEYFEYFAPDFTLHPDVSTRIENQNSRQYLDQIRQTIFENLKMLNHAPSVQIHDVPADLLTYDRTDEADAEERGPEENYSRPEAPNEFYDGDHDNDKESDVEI
PvdQ inh – blocks Pseudomonas aeruginosa PvdQ acylase activity | purified PvdQ acylase, fluorescence plate reader | actives 0.063% (n = 340,000) | inhibition, % at 10 µM | AID 488965; in the data active = inhibition above about 30%, passing the limit was not always enough; inconclusive = no clear call, values can overlap the other calls;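 also: 0% = vehicle neutral wells and 100% = reference inhibitor wells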
SUMO Mot1 rescue – inhibitors of SUMOylation pathway: yeast Mot1-301 growth rescue. actives 1% (n = 320,000). growth rescue, % at 18.8 µM. AID 2716. S. cerevisiae Mot1-301 growth rescue, ATP luminescence, 38.5C; percent above DMSO median, 100 means doubled;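 active = every valid replicate shows activation above 250% relative to neutral control wells; inactive = the rest, any valid replicate at or below 250%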;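 also: OY570 slx delta 5 strain wells were the positive control but not used for scaling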
p-CIP stab down – compounds decreasing mouse p/CIP protein stability | Q05BA5 | F442A p/CIP-EGFP cells, EGFP fluorescence, 16 h | decrease of EGFP signal, % at 10 µM | actives 0.01% (n = 290,000) | AID 1984;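 active = EGFP signal decrease of at least 30% at 10 µM or well 3 SD below plate mean, unless failing retest; inactive = the rest, including hits failing retest or dose response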
JMJD2C inh – human JMJD2C demethylase inhibition | AID 2099 | inhibition, % at 2.35 µM | GST-JMJD2C(1-420) H3K9me3 demethylation, DELFIA europium | actives 0.069% (n = 330,000) | Q9H3R0;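 active = more than half of a compound's replicate wells show inhibition beyond 50%, single wells judged on their own value; inconclusive = some, but no more than half, of replicates pass 50% inhibition; inactive = no replicate passes 50% inhibition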;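 also: signal counts dimethyl H3K9 product captured on neutravidin plate; 0% = median of DMSO wells and 100% = 0.3 times that DMSO median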
Active calls of the source: *.

Cn1c(CC(=O)Nc2ccccc2)n[nH]c1=S was read as PHOSPHO1 block 60*, HDAC3 inh 4, PvdQ inh -12, SUMO Mot1 rescue 1, p-CIP stab down -2 and JMJD2C inh -2.
`CC1(C)S[C@@H]2[C@H](NC(=O)COc3ccccc3)C(=O)N2C1C(=O)OCC1CCCCC1` (some centres undefined) gave HDAC3 inh 5, PvdQ inh -10, SUMO Mot1 rescue 327* and JMJD2C inh -4.
`CCn1c(SCC(=O)NCc2ccco2)nnc1C1CCCC1` gave HDAC3 inh 1, PvdQ inh -2, SUMO Mot1 rescue -18, p-CIP stab down -3 and JMJD2C inh -3.
Screening Cc1ccccc1NC(=O)COC(=O)c1ccc(S(C)(=O)=O)c([N+](=O)[O-])c1 returned PHOSPHO1 block 60*, HDAC3 inh 3, PvdQ inh 3, SUMO Mot1 rescue 13, p-CIP stab down -14 and JMJD2C inh -1.
CCOC(=O)C(C)Sc1nc2c(c(=O)[nH]c(=O)n2C)n1C/C=C(/C)Cl (centres undefined) was read as PHOSPHO1 block 65*, HDAC3 inh 6, PvdQ inh -15, SUMO Mot1 rescue -7, p-CIP stab down -8 and JMJD2C inh -13.
Screening CN1CCN(C(=O)CSc2nnc(COc3ccc(Cl)cc3)o2)CC1 returned PHOSPHO1 block 26, HDAC3 inh 2, PvdQ inh 2, SUMO Mot1 rescue 241, p-CIP stab down 3 and JMJD2C inh -38.
CC1CCCN(CCCOc2ccc(Cl)cc2Br)C1 (centres undefined) was read as PHOSPHO1 block 5, HDAC3 inh 1, PvdQ inh -2, SUMO Mot1 rescue 482*, p-CIP stab down -10 and JMJD2C inh -3.
`O=C(c1ccc(NS(=O)(=O)c2ccccc2)cc1)N1CCOCC1` gave PHOSPHO1 block 10, HDAC3 inh -2, PvdQ inh 9, SUMO Mot1 rescue 55, p-CIP stab down 8 and JMJD2C inh -13.
`NC(=S)NN=C(c1ccc(F)cc1)C1CC1` gave PvdQ inh -8.
For CCCc1cc(=O)n2nc(N3CCC(C(=O)N4CCN(c5ccc(OC)cc5)CC4)CC3)sc2n1 the results were PHOSPHO1 block 64*, HDAC3 inh 1, PvdQ inh -8, SUMO Mot1 rescue -2, p-CIP stab down -30 and JMJD2C inh 4.
CC(CN1CCCC1)OC(=O)c1ccccc1Cl (centres undefined) was read as PHOSPHO1 block -1, HDAC3 inh -3, PvdQ inh -5, SUMO Mot1 rescue 12, p-CIP stab down -5 and JMJD2C inh 6.
For COC(=O)C(/C=N/OCc1ccc([N+](=O)[O-])cc1)NC(=O)c1cccc(Cl)c1 (centres undefined) the results were PHOSPHO1 block 12, HDAC3 inh 44*, PvdQ inh 8, SUMO Mot1 rescue 59, p-CIP stab down -8 and JMJD2C inh -7.
For N=c1nc(-c2ccccc2)ccn1O the results were PHOSPHO1 block 7, HDAC3 inh inconclusive, PvdQ inh -1, SUMO Mot1 rescue -18, p-CIP stab down 6 and JMJD2C inh 53*.
For CCSc1nnc(NC(=O)CCN2C(=O)C3CCCCC3C2=O)s1 (centres undefined) the results were HDAC3 inh 3, PvdQ inh 22, SUMO Mot1 rescue -11 and JMJD2C inh 4.
Screening COc1ccccc1NC(=O)/C(=C\c1cccnc1)NC(=O)c1ccccc1 returned PHOSPHO1 block 43, HDAC3 inh -6, PvdQ inh -10, SUMO Mot1 rescue -8, p-CIP stab down -11 and JMJD2C inh -4.
Screening CN(Cc1ccc(Cl)s1)C(=O)CN1C(=O)N(C)C2(CCCCC2)C1=O returned PvdQ inh -3.
O=C(Nc1ccc(NC(=O)c2cccc([N+](=O)[O-])c2)cc1)c1cccc([N+](=O)[O-])c1 was read as PHOSPHO1 block 18, HDAC3 inh 3, PvdQ inh 2, SUMO Mot1 rescue 0, p-CIP stab down 2 and JMJD2C inh 6.
For Cc1cc(C(=O)CSc2nnc(-c3ccncc3)n2-c2ccccc2)c(C)n1C the results were PHOSPHO1 block 77*, HDAC3 inh inconclusive, PvdQ inh -2, SUMO Mot1 rescue 2, p-CIP stab down -13 and JMJD2C inh -11.
For CCCCn1c(N)c(N(CCOC)C(=O)c2c(C)noc2C)c(=O)[nH]c1=O the results were PvdQ inh -15, SUMO Mot1 rescue 247 and JMJD2C inh -25.
Screening CCOc1ccc(Nc2ncnc3ccc([N+](=O)[O-])cc23)cc1 returned PHOSPHO1 block 24, HDAC3 inh 4, PvdQ inh 86*, SUMO Mot1 rescue -9, p-CIP stab down -13 and JMJD2C inh -5.
`Clc1ccc(C(Cn2ccnc2)OCc2c(Cl)cccc2Cl)c(Cl)c1` (centres undefined) gave HDAC3 inh 0, PvdQ inh -8 and SUMO Mot1 rescue 346*.
CCc1ccccc1NC(=O)CCN1C(=O)c2ccccc2C1=O was read as PHOSPHO1 block 0, HDAC3 inh -7, PvdQ inh -2, SUMO Mot1 rescue 0, p-CIP stab down -7 and JMJD2C inh -12.
CN(C)c1ccc(C(=O)NCC(c2cccs2)N2CCOCC2)cc1 (centres undefined) was read as HDAC3 inh 4, PvdQ inh 9, SUMO Mot1 rescue -6 and JMJD2C inh 6.
Screening O=C(Cc1ccccc1)N/N=C/c1cc(Br)cc(Cl)c1O returned PHOSPHO1 block 13, HDAC3 inh -4, PvdQ inh 9, SUMO Mot1 rescue 358*, p-CIP stab down 6 and JMJD2C inh inconclusive.
OCc1ccccc1N=c1ssnc1Cl was read as PHOSPHO1 block 91*, HDAC3 inh -4, SUMO Mot1 rescue -16, p-CIP stab down -2 and JMJD2C inh -26.
For Cn1ccnc1C(=O)Cc1ccc([N+](=O)[O-])cc1 the results were HDAC3 inh 1, SUMO Mot1 rescue 41 and JMJD2C inh 10.
Screening C=CCC[C@H](Cc1ccc(F)cc1)C(=O)OC[C@H](Cc1c[nH]c2ccccc12)NC(=O)[C@@H](CC=C)CC(=O)NCCO returned HDAC3 inh 31*, PvdQ inh -13, SUMO Mot1 rescue -7 and JMJD2C inh -1.
CCN(CC)CCNC(=O)Cn1nc(-c2ccccc2)c2ccccc2c1=O was read as PHOSPHO1 block 14, HDAC3 inh -1, PvdQ inh -8, SUMO Mot1 rescue 5, p-CIP stab down 0 and JMJD2C inh -2.

Compound activity from PubChem BioAssay.
